# Hit rate of the full screen: of about 5,500 compounds, about 2,000 (36%) were called active. Another 18% or so got no clear call; they are omitted. The list shows a part of the results. Unmarked numbers belong to inactive results. Rule as the data show it: active = normalized growth mostly below about 0.91 (no sharp cut-off); inconclusive = no clear call, values can overlap the other calls; inactive = mostly above about 0.92.
# Experiment: chemical genetic growth profiling, strain panel (AID 1159580);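 also: tested at 20 µM; growth read once vehicle control cultures reached saturation at 30 °C; 1 = growth at the plate median or of vehicle wells; lower values mean less growth of the strain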
# Conditions: S. cerevisiae deletion strains, growth OD
# [1] = locus YAL013W, strain DEP1, hits give low values
# [2] = locus YBR229C, strain ROT2, hits give low values
# [3] = locus YDL101C, strain DUN1, hits give low values
# [4] = locus YDR150W, strain NUM1, hits give low values
# [5] = locus YEL061C, strain CIN8, hits give low values
# [6] = locus YGR078C, strain PAC10, hits give low values
# [7] = locus YHR030C, strain SLT2, hits give low values
# [8] = locus YHR087W, strain rtc3, hits give low values
# [9] = locus YJR043C, strain POL32, hits give low values
# [10] = locus YJR075W, strain HOC1, hits give low values
# [11] = locus YKL190W, strain CNB1, hits give low values
# [12] = locus YLR039C, strain RIC1, hits give low values
# [13] = locus YLR058C, strain SHM2 (second series), hits give low values
# [14] = locus YLR085C, strain ARP6, hits give low values
# [15] = locus YLR262C, strain YPT6, hits give low values
# [16] = locus YML094W, strain GIM5, hits give low values
# [17] = locus YMR219W, strain ESC1, hits give low values
# [18] = locus YMR263W, strain SAP30, hits give low values
# [19] = locus YNL153C, strain GIM3, hits give low values
# [20] = locus YNL298W, strain CLA4 (second series), hits give low values
# [21] = locus YNL322C, strain KRE1, hits give low values
# [22] = locus YNR030W, strain Alg12, hits give low values
# [23] = locus YPL055C, strain LGE1, hits give low values
# [24] = locus YPL241C, strain CIN2, hits give low values
# [25] = locus YPR135W, strain CTF4, hits give low values
smiles,measurement,setting,value
CC(=O)NN(C)c1ccc(C(F)(F)F)cc1[N+](=O)[O-],normalized growth,[1],1.01
same,normalized growth,[2],1.01
same,normalized growth,[3],1
same,normalized growth,[4],0.991
same,normalized growth,[5],1.02
same,normalized growth,[6],1
same,normalized growth,[7],1.11
same,normalized growth,[8],1.01
same,normalized growth,"locus YJL187C, strain SWE1, hits give low values",1.02
same,normalized growth,[9],1.01
same,normalized growth,[10],1
same,normalized growth,[11],1.01
same,normalized growth,[12],1
same,normalized growth,[13],1.01
same,normalized growth,[14],1.04
same,normalized growth,[15],0.986
same,normalized growth,[16],1.02
same,normalized growth,[17],1.01
same,normalized growth,[18],1.01
same,normalized growth,[19],1.01
same,normalized growth,[20],1.01
same,normalized growth,[21],1.01
same,normalized growth,[22],1.02
same,normalized growth,[23],0.989
same,normalized growth,[24],1.02
same,normalized growth,[25],1.07
FC(F)(F)c1ccc(NC(=S)Nc2ccc(C(F)(F)F)cc2Cl)c(Cl)c1,normalized growth,"locus YAR019C, strain CDC15, hits give low values",0.964
same,normalized growth,"locus YBL105C, strain PKC1, hits give low values",0.969
same,normalized growth,"locus YBR135W, strain CKS1, hits give low values",0.955
same,normalized growth,"locus YBR136W, strain MEC1, hits give low values",0.969
same,normalized growth,"locus YBR160W, strain CDC28, hits give low values",0.948
same,normalized growth,"locus YDL017W, strain CDC7, hits give low values",0.965
same,normalized growth,"locus YDL028C, strain MPS1, hits give low values",0.952
same,normalized growth,[3],0.993
same,normalized growth,"locus YDL108W, strain KIN28, hits give low values",0.946
same,normalized growth,"locus YDL132W, strain cdc53, hits give low values",0.949
same,normalized growth,"locus YDL214C, strain PRR2, hits give low values",0.921
same,normalized growth,"locus YDR052C, strain DBF4, hits give low values",0.979
same,normalized growth,"locus YDR054C, strain cdc34, hits give low values",0.976
same,normalized growth,"locus YDR226W, strain ADK1, hits give low values",0.936
same,normalized growth,"locus YDR477W, strain SNF1, hits give low values",0.938
same,normalized growth,"locus YER123W, strain YCK3, hits give low values",0.902
same,normalized growth,"locus YER133W, strain GLC7, hits give low values",0.933
same,normalized growth,"locus YFL009W, strain cdc4, hits give low values",0.921
same,normalized growth,"locus YFL029C, strain CAK1, hits give low values",0.968
same,normalized growth,"locus YFR003C, strain YPI1, hits give low values",0.955
same,normalized growth,"locus YFR019W, strain FAB1, hits give low values",0.932
same,normalized growth,"locus YFR028C, strain CDC14, hits give low values",0.953
same,normalized growth,"locus YGR040W, strain KSS1, hits give low values",0.929
same,normalized growth,"locus YGR052W, strain FMP48, hits give low values",0.937
same,normalized growth,"locus YGR092W, strain DBF2, hits give low values",0.911
same,normalized growth,[7],0.83 (active)
same,normalized growth,"locus YHR079C, strain IRE1, hits give low values",0.948
same,normalized growth,"locus YHR082C, strain KSP1, hits give low values",0.926
same,normalized growth,"locus YHR205W, strain SCH9, hits give low values",0.919
same,normalized growth,"locus YIL147C, strain SLN1, hits give low values",0.962
same,normalized growth,"locus YJL095W, strain BCK1, hits give low values",0.919
same,normalized growth,"locus YJL128C, strain PBS2, hits give low values",0.956
same,normalized growth,"locus YJL157C, strain FAR1, hits give low values",0.928
same,normalized growth,"locus YJR016C, strain ILV3, hits give low values",0.966
same,normalized growth,"locus YJR066W, strain TOR1 (second series), hits give low values",0.95
same,normalized growth,"locus YJR066W, strain TOR1, hits give low values",0.886
same,normalized growth,"locus YKL048C, strain ELM1, hits give low values",0.946
same,normalized growth,"locus YKL067W, strain YNK1, hits give low values",0.907
same,normalized growth,"locus YKL101W, strain HSL1, hits give low values",0.898
same,normalized growth,"locus YKL193C, strain SDS22, hits give low values",0.954
same,normalized growth,"locus YKL203C, strain TOR2, hits give low values",1.03
same,normalized growth,"locus YLR113W, strain HOG1, hits give low values",0.836 (active)
same,normalized growth,"locus YLR133W, strain CKI1, hits give low values",0.923
same,normalized growth,"locus YLR403W, strain SFP1, hits give low values",0.949
same,normalized growth,"locus YML070W, strain DAK1, hits give low values",0.902
same,normalized growth,"locus YMR001C, strain CDC5, hits give low values",0.961
same,normalized growth,"locus YMR205C, strain PFK2 (second series), hits give low values",0.929
same,normalized growth,"locus YMR277W, strain FCP1, hits give low values",0.944
same,normalized growth,"locus YNL006W, strain LST8, hits give low values",0.961
same,normalized growth,"locus YNL020C, strain ARK1, hits give low values",0.887
same,normalized growth,"locus YNL161W, strain CBK1, hits give low values",0.967
same,normalized growth,"locus YNL183C, strain NPR1, hits give low values",0.929
same,normalized growth,"locus YNL207W, strain RIO2, hits give low values",0.948
same,normalized growth,"locus YNL222W, strain SSU72, hits give low values",0.95
same,normalized growth,"locus YNL307C, strain MCK1 (second series), hits give low values",0.888
same,normalized growth,"locus YOL078W, strain AVO1, hits give low values",0.955
same,normalized growth,"locus YOL136C, strain PFK27, hits give low values",0.908
same,normalized growth,"locus YOR061W, strain CKA2, hits give low values",0.911
same,normalized growth,"locus YOR119C, strain RIO1, hits give low values",0.954
same,normalized growth,"locus YOR231W, strain MKK1, hits give low values",0.92
same,normalized growth,"locus YOR329C, strain SCD5, hits give low values",0.971
same,normalized growth,"locus YPL031C, strain PHO85, hits give low values",0.945
same,normalized growth,"locus YPL153C, strain RAD53, hits give low values",0.927
same,normalized growth,"locus YPL204W, strain HRR25, hits give low values",0.916
same,normalized growth,"locus YPL209C, strain IPL1, hits give low values",0.972
same,normalized growth,"locus YPL256C, strain CLN2, hits give low values",0.929
same,normalized growth,"locus YPR025C, strain CCL1, hits give low values",0.966
same,normalized growth,"locus YPR106W, strain ISR1, hits give low values",0.956
same,normalized growth,"locus YPR111W, strain DBF20, hits give low values",0.929
same,normalized growth,"strain NNK1, hits give low values",0.959
same,normalized growth,"strain TSCII, hits give low values",0.97
NNC(=S)Nc1cc(C(F)(F)F)ccc1Cl,normalized growth,[1],0.926 (active)
same,normalized growth,[2],0.87 (active)
same,normalized growth,"locus YCL061C, strain MRC1, hits give low values",0.828 (active)
same,normalized growth,[3],0.875 (active)
same,normalized growth,"locus YDL134C, strain PPH21, hits give low values",0.86 (active)
same,normalized growth,[4],0.872
same,normalized growth,[5],0.807 (active)
same,normalized growth,[6],0.848 (active)
same,normalized growth,"locus YGR229C, strain SMI1, hits give low values",0.997
same,normalized growth,[7],0.324 (active)
same,normalized growth,[8],0.938
same,normalized growth,[9],0.88 (active)
same,normalized growth,[10],0.92
same,normalized growth,[11],0.64 (active)
same,normalized growth,[12],0.711 (active)
same,normalized growth,[13],0.977
same,normalized growth,[14],0.298 (active)
same,normalized growth,[15],0.804 (active)
same,normalized growth,[16],0.81 (active)
same,normalized growth,[17],0.978
same,normalized growth,[18],0.914
same,normalized growth,"locus YNL128W, strain TEP1, hits give low values",0.858 (active)
same,normalized growth,[19],0.899 (active)
same,normalized growth,[20],0.408 (active)
same,normalized growth,[21],0.993
same,normalized growth,[22],0.525 (active)
same,normalized growth,[23],0.786 (active)
same,normalized growth,[24],0.664 (active)
same,normalized growth,[25],0.373 (active)

# — PubChem BioAssay AID1159580 (chemical genetic matrix, 2015)
